The values below come from PubChem BioAssay (NCATS).

SMILES strings stand for the structures. “And” between values parts separate entries of the source, which are not always exact repeats. Identical values can stand only once. Results filed as inconclusive are left out. A call without a number means that no potency is given here. A number with no mark means an inactive call. The source made the active and inactive calls. The call rests on the fitted dose curve; in most records, active means well fitted inhibition curve with a large enough effect; inconclusive means small, poorly fitted or top-dose-only effect; inactive means flat fitted curve, though single readings scatter.
Further: nearly all actives have a fitted effect of over 60% in size.

For one experiment, the system named is P93_24. The experiment in a line: qHTS profiling for inhibitors of Plasmodium falciparum proliferation (AID 504749). Particulars: P. falciparum in erythrocytes, SYBR Green DNA, 72 h; series mostly up to 28.7 µM. In short, it runs like this: (§1)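 In a 72 h erythrocytic culture (37 C, humidified, 5% CO2) at 2.5% hematocrit and 0.3% starting parasitemia, compounds were tested; SYBR Green I in detergent lysis buffer stained parasite DNA overnight.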
As for `CCN(CC)C(=O)c1ccc(O)c(OC)c1`, the outcome was inactive.
Take `C[N+](C)(C)CCCCCC[N+](C)(C)C`: the outcome was inactive.
Still for that read-out and setting: next, `CC(=O)N[C@@H](CS)C(=O)O`: “inactive”.

The next experiment relates to P94_40. Described as above. Particulars: P. falciparum in erythrocytes, SYBR Green DNA, 72 h; series mostly up to 28.7 µM. Summed up:
as §1
In the case of `CCN(CC)C(=O)c1ccc(O)c(OC)c1`, the Potency result was “inactive”.
Same read-out and setting: with `O=C1Nc2ccc(Cl)cc2C(C#CC2CC2)(C(F)(F)F)O1` (stereo not given) the entry was “inactive”.
The same measure, in the same setting: next, `C[N+](C)(C)CCCCCC[N+](C)(C)C`: “inactive”.
In the case of `CC(=O)N[C@@H](CS)C(=O)O`, the Potency result is “inactive”.

In another experiment the test system is PAD. The description is as above. The conditions noted are these: P. falciparum in erythrocytes, SYBR Green DNA, 72 h; series mostly up to 28.7 µM. Summed up:
as §1
In the case of `CCN(CC)C(=O)c1ccc(O)c(OC)c1`, the compound was called inactive.
Take `C[N+](C)(C)CCCCCC[N+](C)(C)C`: the result was inactive.
`CC(=O)N[C@@H](CS)C(=O)O`: the compound was classed as inactive.

A further experiment has as its system PC15. Described as above. The conditions noted are these: P. falciparum in erythrocytes, SYBR Green DNA, 72 h; series mostly up to 28.7 µM. Summed up:
as §1
Take `CCN(CC)C(=O)c1ccc(O)c(OC)c1`: the call was inactive.
As for `C[N+](C)(C)CCCCCC[N+](C)(C)C`, the compound was classed as inactive.
Still for that read-out and setting: with `CC(=O)N[C@@H](CS)C(=O)O` the entry was “inactive”.

The next experiment concerns PC26. Described as above. The conditions noted are these: P. falciparum in erythrocytes, SYBR Green DNA, 72 h; series mostly up to 28.7 µM. In short, it runs like this:
as §1
For the compound `CCN(CC)C(=O)c1ccc(O)c(OC)c1`, the Potency entry was “inactive”.
Still for that read-out and setting: next, `C[N+](C)(C)CCCCCC[N+](C)(C)C`: “inactive”.
The same measure, in the same setting: next, `CC(=O)N[C@@H](CS)C(=O)O`: “inactive”.

The subject of another experiment is PC49. The experiment is described as above. Particulars: P. falciparum in erythrocytes, SYBR Green DNA, 72 h; series mostly up to 28.7 µM. In short, it runs like this: as §1
For `CCN(CC)C(=O)c1ccc(O)c(OC)c1`, the call was inactive.
The same measure, in the same setting: with `O=C1Nc2ccc(Cl)cc2C(C#CC2CC2)(C(F)(F)F)O1` (stereo not given) the entry was “inactive”; with `C[N+](C)(C)CCCCCC[N+](C)(C)C`, “inactive”.
Same read-out and setting: with `CC(=O)N[C@@H](CS)C(=O)O` the entry was “inactive”.

For a further experiment, the system named is SC27B. The experiment is described as above. The conditions noted are these: P. falciparum in erythrocytes, SYBR Green DNA, 72 h; series mostly up to 28.7 µM. Summed up: as §1
Regarding `CCN(CC)C(=O)c1ccc(O)c(OC)c1`, the Potency result is “inactive”.
Same read-out and setting: with `O=C1Nc2ccc(Cl)cc2C(C#CC2CC2)(C(F)(F)F)O1` (stereo not given) the entry was “inactive”.
Still for that read-out and setting: next, `C[N+](C)(C)CCCCCC[N+](C)(C)C`: “inactive”; `CC(=O)N[C@@H](CS)C(=O)O`: “inactive”.

The subject of the next experiment is TAB109. The experiment is described as above. The conditions noted are these: P. falciparum in erythrocytes, SYBR Green DNA, 72 h; series mostly up to 28.7 µM. In short, it runs like this:
as §1
Turning to `CCN(CC)C(=O)c1ccc(O)c(OC)c1`, the compound was classed as inactive.
Still for that read-out and setting: next, `O=C1Nc2ccc(Cl)cc2C(C#CC2CC2)(C(F)(F)F)O1` (stereo not given): “inactive”; `C[N+](C)(C)CCCCCC[N+](C)(C)C`: “inactive”.
Still for that read-out and setting: with `CC(=O)N[C@@H](CS)C(=O)O` the entry was “inactive”.

The subject of the next experiment is TAB113. The experiment is described as above. The conditions noted are these: P. falciparum in erythrocytes, SYBR Green DNA, 72 h; series mostly up to 28.7 µM. In short, it runs like this:
as §1
For the compound `CCN(CC)C(=O)c1ccc(O)c(OC)c1`, the Potency entry is “inactive”.
On the same count and under the same terms, with `O=C1Nc2ccc(Cl)cc2C(C#CC2CC2)(C(F)(F)F)O1` (stereo not given) the entry was “inactive”; with `C[N+](C)(C)CCCCCC[N+](C)(C)C`, “inactive”.
Still for that read-out and setting: with `CC(=O)N[C@@H](CS)C(=O)O` the entry was “inactive”.

Another experiment deals with TAB165. Described as above. The conditions noted are these: P. falciparum in erythrocytes, SYBR Green DNA, 72 h; series mostly up to 28.7 µM. Summed up: as §1
Take `CCN(CC)C(=O)c1ccc(O)c(OC)c1`: the Potency entry is “inactive”.
The same measure, in the same setting: next, `C[N+](C)(C)CCCCCC[N+](C)(C)C`: “inactive”.
As to `CC(=O)N[C@@H](CS)C(=O)O`, the Potency result is “inactive”.

The subject of a further experiment is W2. Described as above. Particulars: P. falciparum in erythrocytes, SYBR Green DNA, 72 h; series mostly up to 28.7 µM. In short, it runs like this: as §1
For the compound `CCN(CC)C(=O)c1ccc(O)c(OC)c1`, the Potency result was “inactive”.
For `O=C1Nc2ccc(Cl)cc2C(C#CC2CC2)(C(F)(F)F)O1` (stereo not given), the Potency entry is “inactive”.
Regarding `C[N+](C)(C)CCCCCC[N+](C)(C)C`, the Potency result is “inactive”.
On to `CC(=O)N[C@@H](CS)C(=O)O`, for which the Potency result is “inactive”.

The subject of another experiment is CRL-7250. Briefly: Cytotoxic Profiling of Annotated Libraries Using Quantitative High-Throughput Screening (AID 1296008). Further: potency means the concentration at half of the fitted maximal effect. Particulars: Five cell lines viability, CellTiter-Glo ATP luminescence, 48-72 h; max response: active compounds read low. Summed up:
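Cytotoxicity was measured as CellTiter-Glo ATP luminescence, read after 10 min at room temperature. Compound treatment of the cells lasted 48 or 72 hr at 37 degrees Celsius in a qHTS format.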
As to `COc1ccc(-c2coc3cc(O)ccc3c2=O)cc1`, the outcome was inactive.
In the case of `CN(C[C@@H]1COCCO1)S(=O)(=O)Nc1ccc2ccc3ncc(-c4cnn(C)c4)cc3c(=O)c2c1`, the Potency is 469 nM (active).
As to `CN(C)c1cc(NC(=O)CNC(C)(C)C)c(O)c2c1C[C@@H]1C[C@H]3[C@H](N(C)C)C(=O)C(C(N)=O)=C(O)[C@@]3(O)C(=O)C1=C2O`, the max response is -28.8%.
`CCN(CC)C(=O)c1ccc(O)c(OC)c1`: the max response was -9.2%.
Same read-out and setting: with `CC(C)NCC(O)COc1cccc2[nH]ccc12` (stereo not given) the figure was -21.3% and 3.12%.
Turning to `O=c1cc(CN2CCOCC2)occ1OCCCCCSc1ccnc2cc(C(F)(F)F)ccc12`, the Potency was 11.8 µM (active) and 9.2 µM (active).
Regarding `OC[C@H]1O[C@@H](n2cnc3c2NC=NC[C@@H]3O)C[C@H]1O`, the max response is 2.48%.
On to `COc1ccc(-c2nc(N3CCOCC3)c3sc(CN(C)c4ncc(C(=O)NO)cn4)cc3n2)cn1`, for which the Potency is 59 nM (active).
Turning to `COc1ccc(-c2cc(=O)c3c(O)cc(O)cc3o2)cc1O`, the compound was called inactive.
For the compound `O=c1cc(N2CCOCC2)oc2c(-c3cccc4c3sc3ccccc34)cccc12`, the max response was -14.3%.
Same read-out and setting: next, `O=C(OCC#CCSc1nnc(-c2cccc3ccccc23)o1)c1cc2ccccc2s1`: 3.01%; `CCC(CC)[C@H](NC(C)=O)[C@@H]1[C@H](O)[C@@H](C(=O)O)C[C@@H]1N=C(N)N`: 2.58%.
Take `CCN(CC)CCOc1ccc(C(=C(Cl)c2ccccc2)c2ccccc2)cc1`: the max response is -5.74%.
Regarding `COC(=O)C1=CO[C@@H](O)[C@@H]2C(CO)=CC[C@@H]12`, the max response is 0.508%.
For the compound `Nc1ncnc2ccccc12`, the outcome was inactive.
Consider `CN1C[C@H]2c3ccccc3Oc3ccc(Cl)cc3[C@@H]2C1`, for which the max response is -7.6% and -3.52%.
The same measure, in the same setting: with `CO[C@H]1C[C@@H]2CC[C@@H](C)[C@@](O)(O2)C(=O)C(=O)N2CCCC[C@@H]2C(=O)O[C@H]([C@@H](C)C[C@@H]2CC[C@H](O)[C@H](OC)C2)CC(=O)[C@H](C)C=C(C)[C@@H](O)[C@@H](OC)C(=O)[C@H](C)C[C@H](C)C=CC=CC=C1C` the figure was -19.3%; with `CC(C)C(C)C=CC(C)C1CCC2C3=CC=C4CC(O)CCC4(C)C3CCC21C` (stereo not given), -1.32%.
As for `O=c1cc(-c2cccc3c2Sc2ccccc2S3)oc(N2CCOCC2)c1`, the compound was classed as inactive.
On the same count and under the same terms, next, `CC(C)(Cc1ccc2ccccc2c1)NC[C@@H](O)COc1cccc(Cl)c1C#N`: “inactive”.
As for `CC(C)(C)c1ccc(C(O)CCCN2CCC(C(O)(c3ccccc3)c3ccccc3)CC2)cc1` (stereo not given), the outcome was inactive.
Regarding `O=C1Nc2ccc(Cl)cc2C(C#CC2CC2)(C(F)(F)F)O1` (stereo not given), the max response is -18.6%.
Consider `O=C1C[C@@H](c2ccc(O)cc2)Oc2cc(O)cc(O)c21`, for which the max response is -1.31%.
The same measure, in the same setting: with `Cc1[nH]c(C=C2C(=O)Nc3ccc(S(=O)(=O)Cc4c(Cl)cccc4Cl)cc32)c(C)c1C(=O)N1CCC[C@H]1CN1CCCC1` the figure was 1.44%.
On to `CC1(C)CCC(CN2CCN(c3ccc(C(=O)NS(=O)(=O)c4ccc(NCC5CCOCC5)c([N+](=O)[O-])c4)c(Oc4cnc5[nH]ccc5c4)c3)CC2)=C(c2ccc(Cl)cc2)C1`, for which the max response was -2.21% and -9.69%.
On to `Cc1c[nH]c(C=C2C(=O)Nc3ccccc32)c1CCC(=O)O`, for which the Potency is 6620 nM (active).
Regarding `COc1cccc(-c2cc(=O)c3ccccc3o2)c1N`, the max response was -6.48%.
Turning to `CCOC1OC(=O)C[C@H]1NC(=O)[C@@H]1CCCN1C(=O)[C@@H](NC(=O)c1ccc(N)c(Cl)c1)C(C)(C)C` (stereo not given in full), the compound was classed as inactive.
Consider `O=C(O)C(O)Cc1ccc(O)c(O)c1` (stereo not given), for which the max response is -24.8%.
Still for that read-out and setting: with `CC=C(C)C(=O)O[C@H]1C(C)=C[C@]23C(=O)[C@@H](C=C(CO)[C@@H](O)[C@]12O)[C@H]1[C@@H](C[C@H]3C)C1(C)C` the figure was 2.46%; with `COc1ccc2cccc(CCNC(C)=O)c2c1`, -2.32%.
In the case of `O=c1c(O)c(-c2ccc(O)cc2)oc2cc(O)cc(O)c12`, the call was inactive.
Consider `Nc1ncnc2c1ncn2[C@@H]1O[C@H](CO)C[C@@H]1O`, for which the max response is -11.4%.
Regarding `C[N+](C)(C)CCCCCC[N+](C)(C)C`, the max response was -5.15%.
Regarding `NC(=O)NN=Cc1ccc([N+](=O)[O-])o1`, the call was inactive.
On to `CC(=O)N[C@@H](CS)C(=O)O`, for which the max response was -25.8%.
